The source of these data is PubChem BioAssay (NCI).

Compounds without any hit were thinned out: in the full panel of roughly 79,000, 15% have a hit. Active and inactive are the calls of the source. Rule as the data show it: active = growth inhibition above about 70%; inactive = the rest.

One assay in a line: NCI Yeast Anticancer Drug Screen. Data for the rad50 strain (AID 155).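 Also: 0% = growth of vehicle-only cultures of the same strain.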 Conditions: S. cerevisiae rad50 strain growth inhibition; at 50.0 µM; stronger effect = higher value. In a few lines: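 DNA repair mutant yeast, compound exposure, growth read-out; inhibition is taken relative to vehicle.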
As to `COC(OC)(c1ccccc1)C(Br)Br`, the growth inhibition is 85.8% (active).

In the case of `Cc1ccc(S(=O)(=O)OCCc2ccc(Cl)cc2)cc1`, the growth inhibition was -19.6% (inactive).

With `O=C(CC(=O)c1ccncc1)c1ccccc1`, the growth inhibition is 97.2% (active).

Take `CCN1CCC(O)(/C=C/c2ccccc2)C(C(=O)/C=C/c2ccccc2)C1` (stereo not given): the growth inhibition was 97.7% (active).

Consider `O=C(O)c1cc(Br)ccc1OCc1ccc(Cl)cc1`, for which the growth inhibition is 43.9% (inactive).

Consider `Cc1ccc(C2COc3cc(O)c(O)cc3C2)cc1` (stereo not given), for which the growth inhibition is 99.5% (active).

On to `COC(=O)c1c2oc3c(C(=O)OC)cccc3nc-2cc(N)c1=O`, for which the growth inhibition is 30.2% (inactive).

Regarding `CC(=O)NCCN(C)C`, the growth inhibition is 93.5% (active).

Turning to `N=c1scc(-c2ccccc2)n1/N=C/c1cccnc1`, the growth inhibition is 96.6% (active).

Turning to `C(=C/c1ccccc1)/C=N/Nc1ccccc1`, the growth inhibition is -15.8% (inactive).

As for `OC(Cc1ccc(Br)cc1)CN1CCC(c2ccccc2)CC1` (stereo not given), the growth inhibition is 83.9% (active).

Take `O=C1C(Cl)=C(Nc2ccc(S(=O)(=O)O)cc2)C(=O)c2ccccc21`: the growth inhibition was 99.5% (active).

Consider `CC1(CO)CCCC2(C)C3=C(CCCC3)CCC12` (stereo not given), for which the growth inhibition was -3.55% (inactive).

With `Cc1cc2nc(CC(=O)c3ccc4ccccc4c3)c(=O)[nH]c2cc1C`, the growth inhibition is 94.7% (active).

Consider `CN(CCO)CCn1cnc2c1c(=O)n(C)c(=O)n2C`, for which the growth inhibition was -36.7% (inactive).

With `O=C1c2ccccc2CC(Br)c2ccccc21` (stereo not given), the growth inhibition is 97.2% (active).

As for `Cc1cccc2c(CBr)cc(=O)[nH]c12`, the growth inhibition was 86.8% (active).

As for `CC(=O)CC1CCC(=O)/C=C/C(=O)OC(CC(C)=O)CCC(=O)/C=C/C(=O)O1` (stereo not given), the growth inhibition is 16.3% (inactive).

In the case of `CCN(CC)CC(O)c1c(-c2ccccc2)c(-c2ccccc2)c2n1CCC2` (stereo not given), the growth inhibition was 93.7% (active).

With `CC1(C)CC[C@]2(C(=O)O)[C@H](O)C[C@]3(C)C(=CC[C@@H]4[C@@]5(C)CC[C@H](OC6OCC(O)C(O)C6OC6OCC(O)C(O)C6OC6OCC(O)C(O)C6O)C(C)(C)[C@@H]5CC[C@]43C)[C@@H]2C1` (stereo not given in full), the growth inhibition is 51.9% (inactive).

In the case of `Cc1ccc(NC(=O)/C(CC(=O)c2sc(Nc3ccc(Cl)c(Cl)c3)nc2C)=N\Nc2ccc([N+](=O)[O-])cc2[N+](=O)[O-])c(C)c1`, the growth inhibition was 97.7% (active).

For the compound `CC(=O)N=C1N(/C=C2\C(=O)Oc3ccccc3C2=O)C(=O)/C(=C/c2ccc(Cl)cc2Cl)N1C`, the growth inhibition is 91.8% (active).

For the compound `COC1OC2COC(c3ccccc3)OC2C(NC(=S)SCc2ccccc2)C1O` (stereo not given), the growth inhibition is 99.4% (active).

For `O=C(CCN1CCCCC1)N1CCc2c([nH]c3ccccc23)C1c1cccnc1` (stereo not given), the growth inhibition was 13.1% (inactive).

Regarding `Cc1ccc(Sc2ccc(C)cc2[N+](=O)[O-])c([N+](=O)[O-])c1`, the growth inhibition is 2.7% (inactive).

As to `O=c1c2cc3ccccc3cc2c(=O)n2n1CC=CC2`, the growth inhibition is 74.2% (active).

`ClC(Cl)=C1C(=C(Cl)Cl)C(Cl)(Cl)C1(Cl)Cl`: the growth inhibition was 88.2% (active).

Regarding `Cc1c(C(=O)N(CCO)CCO)[n+](=O)c2ccccc2n1[O-]`, the growth inhibition is 28.9% (inactive).

`CN(C)c1cc(N(C)C)c2cc(-c3ccccc3)sc2n1`: the growth inhibition is 75.7% (active).

For the compound `O=C(Nc1ccccc1O)/C(Cl)=C/Cl`, the growth inhibition was 98.2% (active).

In the case of `Cc1ccccc1SCc1nc2ccccc2c(C)[n+]1[O-]`, the growth inhibition was 35.5% (inactive).

As to `Oc1ccc2c(ccc3ccccc32)c1`, the growth inhibition was 97.5% (active).

Regarding `O=C1c2ccccc2C(=O)N1C(=NCc1ccccc1)c1ccccc1`, the growth inhibition is 64.2% (inactive).

Consider `Cc1cc(Cl)cc2c1OCN(C)C2`, for which the growth inhibition was 99% (active).

As for `CC(C)C(=O)/C=C/c1ccc(Cl)cc1Cl`, the growth inhibition is 69.8% (inactive).

For the compound `CC(C)C(=O)c1ccc([N+](=O)[O-])o1`, the growth inhibition was 98.8% (active).

As for `CSc1c(S(C)=O)c2ccccc2n1C` (stereo not given), the growth inhibition is -20.6% (inactive).

`O=C(CCCCN1CCN2c3ccccc3CCC2C1)c1ccccc1` (stereo not given): the growth inhibition was 90.4% (active).

Take `COC(=O)c1ccc(C)cc1CC1Cc2cc(C)ccc2C1=O` (stereo not given): the growth inhibition is 36.1% (inactive).

`Cc1cc(Nc2ccc(N=Nc3ccc(O)c4ncccc34)cc2)nc(C)n1`: the growth inhibition was 71.1% (active).

The nature of a further assay: NCI Yeast Anticancer Drug Screen. Data for the mec2-1 strain (AID 157). To be noted: S. cerevisiae mec2-1 strain, at 5.0 µM (retest, dose inferred, filed as 0.5), stronger effect = higher value. An outline of the steps: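 Compounds were applied to mec2-1 yeast cells. Their growth was then compared with that of vehicle-treated cultures to give growth inhibition.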
For the compound `COC(OC)(c1ccccc1)C(Br)Br`, the growth inhibition was -18% (inactive).

In the case of `Cc1ccc(S(=O)(=O)OCCc2ccc(Cl)cc2)cc1`, the growth inhibition is -11% (inactive).

For the compound `O=C(CC(=O)c1ccncc1)c1ccccc1`, the growth inhibition is 7% (inactive).

As to `CCN1CCC(O)(/C=C/c2ccccc2)C(C(=O)/C=C/c2ccccc2)C1` (stereo not given), the growth inhibition was 6% (inactive).

Consider `O=C(O)c1cc(Br)ccc1OCc1ccc(Cl)cc1`, for which the growth inhibition was -1% (inactive).

On to `Cc1ccc(C2COc3cc(O)c(O)cc3C2)cc1` (stereo not given), for which the growth inhibition is 33% (inactive).

Consider `COC(=O)c1c2oc3c(C(=O)OC)cccc3nc-2cc(N)c1=O`, for which the growth inhibition is 22% (inactive).

As to `CC(=O)NCCN(C)C`, the growth inhibition was 2% (inactive).

As to `N=c1scc(-c2ccccc2)n1/N=C/c1cccnc1`, the growth inhibition is 3% (inactive).

Take `C(=C/c1ccccc1)/C=N/Nc1ccccc1`: the growth inhibition is -52% (inactive).

As for `OC(Cc1ccc(Br)cc1)CN1CCC(c2ccccc2)CC1` (stereo not given), the growth inhibition is 71% (active).

On to `O=C1C(Cl)=C(Nc2ccc(S(=O)(=O)O)cc2)C(=O)c2ccccc21`, for which the growth inhibition was 33% (inactive).

Turning to `CC1(CO)CCCC2(C)C3=C(CCCC3)CCC12` (stereo not given), the growth inhibition was -56% (inactive).

With `Cc1cc2nc(CC(=O)c3ccc4ccccc4c3)c(=O)[nH]c2cc1C`, the growth inhibition is -3% (inactive).

In the case of `CN(CCO)CCn1cnc2c1c(=O)n(C)c(=O)n2C`, the growth inhibition was -8% (inactive).

For the compound `O=C1c2ccccc2CC(Br)c2ccccc21` (stereo not given), the growth inhibition is -4% (inactive).

With `Cc1cccc2c(CBr)cc(=O)[nH]c12`, the growth inhibition is 15% (inactive).

Consider `CC(=O)CC1CCC(=O)/C=C/C(=O)OC(CC(C)=O)CCC(=O)/C=C/C(=O)O1` (stereo not given), for which the growth inhibition was 14% (inactive).

Consider `CCN(CC)CC(O)c1c(-c2ccccc2)c(-c2ccccc2)c2n1CCC2` (stereo not given), for which the growth inhibition is -3% (inactive).

As for `CC1(C)CC[C@]2(C(=O)O)[C@H](O)C[C@]3(C)C(=CC[C@@H]4[C@@]5(C)CC[C@H](OC6OCC(O)C(O)C6OC6OCC(O)C(O)C6OC6OCC(O)C(O)C6O)C(C)(C)[C@@H]5CC[C@]43C)[C@@H]2C1` (stereo not given in full), the growth inhibition is 12% (inactive).

With `Cc1ccc(NC(=O)/C(CC(=O)c2sc(Nc3ccc(Cl)c(Cl)c3)nc2C)=N\Nc2ccc([N+](=O)[O-])cc2[N+](=O)[O-])c(C)c1`, the growth inhibition is -4% (inactive).

Consider `CC(=O)N=C1N(/C=C2\C(=O)Oc3ccccc3C2=O)C(=O)/C(=C/c2ccc(Cl)cc2Cl)N1C`, for which the growth inhibition is 11% (inactive).

`COC1OC2COC(c3ccccc3)OC2C(NC(=S)SCc2ccccc2)C1O` (stereo not given): the growth inhibition is 0% (inactive).

Take `O=C(CCN1CCCCC1)N1CCc2c([nH]c3ccccc23)C1c1cccnc1` (stereo not given): the growth inhibition is 1% (inactive).

For the compound `Cc1ccc(Sc2ccc(C)cc2[N+](=O)[O-])c([N+](=O)[O-])c1`, the growth inhibition was 31% (inactive).

In the case of `O=c1c2cc3ccccc3cc2c(=O)n2n1CC=CC2`, the growth inhibition is -1% (inactive).

Regarding `ClC(Cl)=C1C(=C(Cl)Cl)C(Cl)(Cl)C1(Cl)Cl`, the growth inhibition is 14% (inactive).

For `Cc1c(C(=O)N(CCO)CCO)[n+](=O)c2ccccc2n1[O-]`, the growth inhibition was 13% (inactive).

For `CN(C)c1cc(N(C)C)c2cc(-c3ccccc3)sc2n1`, the growth inhibition is 3% (inactive).

Turning to `O=C(Nc1ccccc1O)/C(Cl)=C/Cl`, the growth inhibition was -47% (inactive).

`Cc1ccccc1SCc1nc2ccccc2c(C)[n+]1[O-]`: the growth inhibition is 4% (inactive).

For `Oc1ccc2c(ccc3ccccc32)c1`, the growth inhibition was -4% (inactive).

Turning to `O=C1c2ccccc2C(=O)N1C(=NCc1ccccc1)c1ccccc1`, the growth inhibition was 2% (inactive).

Take `Cc1cc(Cl)cc2c1OCN(C)C2`: the growth inhibition is 1% (inactive).

For the compound `CC(C)C(=O)/C=C/c1ccc(Cl)cc1Cl`, the growth inhibition is -10% (inactive).

As to `CC(C)C(=O)c1ccc([N+](=O)[O-])o1`, the growth inhibition was 11% (inactive).

`CSc1c(S(C)=O)c2ccccc2n1C` (stereo not given): the growth inhibition is 22% (inactive).

Regarding `O=C(CCCCN1CCN2c3ccccc3CCC2C1)c1ccccc1` (stereo not given), the growth inhibition is 2% (inactive).

Regarding `COC(=O)c1ccc(C)cc1CC1Cc2cc(C)ccc2C1=O` (stereo not given), the growth inhibition was -21% (inactive).

`Cc1cc(Nc2ccc(N=Nc3ccc(O)c4ncccc34)cc2)nc(C)n1`: the growth inhibition was -4% (inactive).
